Assay [1] in a line: rapamycin-like changes in RPL19A-GFP expression – cell-based, S. cerevisiae, multiplex flow cytometry, primary screen (AID 1862; in the data active means percent of DMSO control GFP below about 86%;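 further: lower values mimic rapamycin by blocking the RPL19A rise seen in DMSO cells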). The conditions noted are these: S. cerevisiae RPL19A-GFP strain, flow cytometry fluorescence, 3 h; at 10 µM; stronger effect = lower value.
Assay [2] in a line: TOR pathway GLN3 branch reporter MEP2-GFP changes – S. cerevisiae, multiplex flow cytometry, primary screen (AID 1867;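 active means GFP response, as percent of the DMSO control, above the screen-wide mean plus 3 SD, about 139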;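 further: median GFP channel fluorescence of barcode-gated MEP2-GFP cells measured by flow cytometry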). The settings on record: S. cerevisiae MEP2-GFP strain, 3 h, at 10 µM, stronger effect = higher value, 100% means same as DMSO wells. For orientation: A flow cytometer gives signals particle by particle.
A short description of assay [3]: TOR pathway RTG branch CIT2 reporter changes – S. cerevisiae, GFP fusion, multiplex flow cytometry, primary screen (AID 1870;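 active means percent response above a set limit, the screen-wide mean plus 3 SD, cut at about 130% in these data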;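 further: barcoded CIT2-GFP strain pooled with four other GFP strains with rapamycin as positive control; median GFP fluorescence per well over plate mean of DMSO wells so 100% = DMSO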). The settings on record: S. cerevisiae CIT2-GFP expression, 3 h, at 10 µM, stronger effect = higher value.
The nature of assay [4]: TOR pathway LAP4-GFP level changes – S. cerevisiae, multiplex flow cytometry, primary screen (AID 1873;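 active means GFP signal, as percent of the solvent control, above the screen mean plus 3 SD, about 149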). The settings on record: S. cerevisiae LAP4-GFP expression, 3 h, at 10 µM, stronger effect = higher value.
Assay [5] can be described thus: yeast AGP1-GFP level changes, GLN3 branch – cell-based, multiplex flow cytometry, S. cerevisiae, primary screen (AID 1887;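 active means GFP signal above the screen-wide mean plus 3 SD, that is over about 124.5% of the solvent control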;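 further: AGP1-GFP fusion strain of S. cerevisiae within a five-strain barcoded multiplex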). The settings on record: 3 h, at 10 µM, stronger effect = higher value.
Assay [6] in a line: reduced mouse 2C T cell binding to pMHC/ICAM-1 vesicles – MLPCN validation set, flow cytometry, LFA-1/ICAM-1 modulator project, pilot screen (AID 2523;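 active means response below a set limit, under 55% cells CD8-positive and vesicle-bound, and CD8 cells' 90th-percentile brightness under 279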;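 on vesicle binding response: mean PE anti-B7-1 fluorescence of CD8+ cells relative to row control; 100% = QL9-loaded vesicles with DMSO vehicle in the same plate row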). The settings on record: 2C mouse CD8+ T cells, at 7 µM, stronger effect = lower value; double positive events: measured here: CD8+/vesicle+ event percentage.
In assay [7] the target is Integrin beta-1 (Homo sapiens) + Integrin alpha-4 (Homo sapiens) (UniProt P13612+P05556). The assay is described as follows: alpha4beta1 integrin LIBS antibody binding reduction – U937 cells, HUTS-21 mAb, flow cytometry, validation set, VLA-4 allosteric modulator project, pilot screen (AID 2674;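 active means inhibition above 50%, about 3 SD of the validation set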;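 further: antibody binding induced by the VLA-4 ligand LDV present at three times its Kd; 0% = LDV ligand with antibody and no compound and 100% = antibody without LDV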). The conditions noted are these: HUTS-21 LIBS mAb binding, at 6.7 µM, stronger effect = higher value, binding induced by LDV ligand.
Sequence of Integrin beta-1 (Homo sapiens) + Integrin alpha-4 (Homo sapiens) (P05556 whole entry, looked up): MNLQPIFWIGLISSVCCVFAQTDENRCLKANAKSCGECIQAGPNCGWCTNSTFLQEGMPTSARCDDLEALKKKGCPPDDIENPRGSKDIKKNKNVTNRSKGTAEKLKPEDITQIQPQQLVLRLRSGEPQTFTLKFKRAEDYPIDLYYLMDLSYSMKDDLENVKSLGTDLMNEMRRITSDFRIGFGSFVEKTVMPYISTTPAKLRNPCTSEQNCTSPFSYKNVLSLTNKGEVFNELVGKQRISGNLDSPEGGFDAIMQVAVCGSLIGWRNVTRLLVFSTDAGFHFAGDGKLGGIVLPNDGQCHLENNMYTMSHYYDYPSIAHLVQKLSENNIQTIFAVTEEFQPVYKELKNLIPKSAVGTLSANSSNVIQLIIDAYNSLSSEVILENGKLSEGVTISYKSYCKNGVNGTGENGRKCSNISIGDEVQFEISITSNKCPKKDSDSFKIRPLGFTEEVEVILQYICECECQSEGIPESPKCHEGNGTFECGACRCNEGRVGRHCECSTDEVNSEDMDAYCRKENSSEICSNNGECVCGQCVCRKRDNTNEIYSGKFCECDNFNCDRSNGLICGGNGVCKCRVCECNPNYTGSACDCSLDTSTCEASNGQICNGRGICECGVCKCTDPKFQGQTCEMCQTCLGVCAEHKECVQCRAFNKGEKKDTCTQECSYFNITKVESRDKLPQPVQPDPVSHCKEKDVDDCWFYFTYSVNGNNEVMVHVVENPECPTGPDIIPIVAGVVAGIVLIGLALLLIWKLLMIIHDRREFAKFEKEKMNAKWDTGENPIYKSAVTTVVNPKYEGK
Sequence of Integrin beta-1 (Homo sapiens) + Integrin alpha-4 (Homo sapiens) (P13612 whole entry, looked up): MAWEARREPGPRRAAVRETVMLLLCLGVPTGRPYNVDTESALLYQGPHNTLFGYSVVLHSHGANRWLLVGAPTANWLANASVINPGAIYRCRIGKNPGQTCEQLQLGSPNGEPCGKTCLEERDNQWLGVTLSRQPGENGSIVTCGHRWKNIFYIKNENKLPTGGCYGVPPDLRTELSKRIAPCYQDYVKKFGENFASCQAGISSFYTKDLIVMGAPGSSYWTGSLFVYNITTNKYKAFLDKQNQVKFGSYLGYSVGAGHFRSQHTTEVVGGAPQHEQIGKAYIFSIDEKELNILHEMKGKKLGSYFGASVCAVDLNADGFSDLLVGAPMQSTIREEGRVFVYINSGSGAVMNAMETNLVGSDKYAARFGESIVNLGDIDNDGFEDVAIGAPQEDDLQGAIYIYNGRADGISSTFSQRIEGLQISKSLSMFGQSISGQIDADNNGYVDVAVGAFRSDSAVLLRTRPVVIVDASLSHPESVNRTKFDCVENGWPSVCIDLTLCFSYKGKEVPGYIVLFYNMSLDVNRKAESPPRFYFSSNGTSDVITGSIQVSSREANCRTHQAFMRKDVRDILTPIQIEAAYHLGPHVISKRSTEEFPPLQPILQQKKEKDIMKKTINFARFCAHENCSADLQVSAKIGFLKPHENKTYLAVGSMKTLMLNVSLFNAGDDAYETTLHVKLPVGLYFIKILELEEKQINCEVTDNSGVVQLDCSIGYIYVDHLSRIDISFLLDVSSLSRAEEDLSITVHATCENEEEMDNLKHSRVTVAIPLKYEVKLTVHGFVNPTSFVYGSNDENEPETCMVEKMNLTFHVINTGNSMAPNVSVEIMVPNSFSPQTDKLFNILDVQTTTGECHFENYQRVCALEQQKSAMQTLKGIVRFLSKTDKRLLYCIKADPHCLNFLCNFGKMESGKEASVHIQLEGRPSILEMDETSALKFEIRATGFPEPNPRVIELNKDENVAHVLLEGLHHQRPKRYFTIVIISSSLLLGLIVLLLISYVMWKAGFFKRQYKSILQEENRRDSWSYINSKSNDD

A short description of assay [8]: calorie-restriction mimetic ROS inhibitors, yeast – validation compound set, pilot screen (AID 2706;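 active means superoxide response below 65% of plate, a cut near 3 SD across the whole screen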;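 further: yeast exposed to compound for one week at 30 degrees C before staining; 100% = mean of all compound wells on the same plate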). The conditions noted are these: S. cerevisiae aging, superoxide DHE fluorescence; at 10 µM; stronger effect = lower value.
The target in assay [9] is Beta-adrenergic receptor kinase 1 (Homo sapiens) (UniProt P25098). In words: GRK2 binders displacing RNA aptamer, biochemical, validation, human GRK2, bead flow cytometry (AID 488806;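 active means aptamer binding inhibition above 30%, about 3 SD of noise from non-fluorescent compounds; inactive means inhibition at or below 30%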). The conditions noted are these: bead-bound GRK2, FAM-aptamer displacement, at 10 µM, stronger effect = higher value.
Sequence of Beta-adrenergic receptor kinase 1 (Homo sapiens) (P25098 whole entry, looked up): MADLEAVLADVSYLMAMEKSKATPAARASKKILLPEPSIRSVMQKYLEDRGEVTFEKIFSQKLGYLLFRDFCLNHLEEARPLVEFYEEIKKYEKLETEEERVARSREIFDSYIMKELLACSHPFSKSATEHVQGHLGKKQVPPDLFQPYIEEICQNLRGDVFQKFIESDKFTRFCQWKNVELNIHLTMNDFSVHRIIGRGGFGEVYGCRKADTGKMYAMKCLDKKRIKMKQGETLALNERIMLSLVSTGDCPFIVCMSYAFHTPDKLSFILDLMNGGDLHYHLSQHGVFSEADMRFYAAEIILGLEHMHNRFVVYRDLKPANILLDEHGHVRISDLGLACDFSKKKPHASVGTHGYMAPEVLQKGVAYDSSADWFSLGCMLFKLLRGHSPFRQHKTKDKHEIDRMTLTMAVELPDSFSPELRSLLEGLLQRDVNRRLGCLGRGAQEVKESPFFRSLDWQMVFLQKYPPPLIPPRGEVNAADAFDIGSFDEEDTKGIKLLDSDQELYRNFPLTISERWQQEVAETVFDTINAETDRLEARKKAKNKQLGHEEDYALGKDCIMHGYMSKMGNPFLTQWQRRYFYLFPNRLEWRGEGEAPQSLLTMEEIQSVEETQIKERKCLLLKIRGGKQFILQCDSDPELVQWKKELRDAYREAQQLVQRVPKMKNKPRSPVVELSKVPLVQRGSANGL
The target of assay [10] is Beta-2 adrenergic receptor (Homo sapiens) (UniProt P07550). The assay is described as follows: agonist-induced loss of surface beta2AR – cell-based, FAP fluorogen, flow cytometry, validation set, pilot screen (AID 504459;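 active means percent response above 42, roughly 3 SD of non-fluorescent test compounds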;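 further: agonist-driven loss of surface beta2AR via internalization measured by FAP dye flow cytometry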). The conditions noted are these: Am2.2-beta2AR cells, at 10 µM, stronger effect = higher value.
Sequence of Beta-2 adrenergic receptor (Homo sapiens) (P07550 whole entry, looked up): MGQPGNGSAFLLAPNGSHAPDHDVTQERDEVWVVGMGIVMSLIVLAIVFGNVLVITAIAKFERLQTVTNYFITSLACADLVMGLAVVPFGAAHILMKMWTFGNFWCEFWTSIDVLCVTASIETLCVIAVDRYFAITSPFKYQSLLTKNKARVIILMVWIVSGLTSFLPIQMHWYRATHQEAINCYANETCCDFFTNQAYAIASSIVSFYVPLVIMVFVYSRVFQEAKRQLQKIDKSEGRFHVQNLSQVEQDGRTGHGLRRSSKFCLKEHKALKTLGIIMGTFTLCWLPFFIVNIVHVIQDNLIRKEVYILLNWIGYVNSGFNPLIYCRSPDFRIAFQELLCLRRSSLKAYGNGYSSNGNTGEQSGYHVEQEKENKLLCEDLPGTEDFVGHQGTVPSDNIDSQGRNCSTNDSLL
Assay [11] addresses AP-2 complex subunit beta (Homo sapiens) (UniProt P63010). In words: beta-arrestin/AP2 interaction blockers – biochemical, validation set, GST-AP2 beads, flow cytometry, pilot screen (AID 504541).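 Further: AP2 carries R879A mutation and is captured from E. coli lysate; bead-bound FITC arrestin peptide fluorescence measuring arrestin peptide binding to AP2; 0% = DMSO wells and 100% = excess unlabeled arrestin peptide control.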 The conditions noted are these: FITC arrestin peptide, at 10 µM, stronger effect = higher value, AP2 beta2 appendage fragment, R879A mutant.
Assay [12] in a line: cytosolic pH regulators acting via V-ATPase – S. cerevisiae, pHLuorin, HTS validation (AID 504600; in the data active means response above about 15%;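 further: plate controls were DMSO for no effect and reference compound for full effect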). The conditions noted are these: V-ATPase proton transport, at 10 µM, stronger effect = higher value.
For assay [13], the system named is anti-desmoglein-3 scFv antibody binding to human DSG3. In words: blockers of pathogenic pemphigus antibody–desmoglein-3 binding – biochemical, validation compound set, bead-based, flow cytometry, pilot screen (AID 588368;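 active means binding below the plate cutoff, the plate median minus 3 SD, with a reading above zero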;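 further: signal is the median channel fluorescence of bead-bound GFP antibody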). The conditions noted are these: Protein G beads, DSG3-Fc, scFv-GFP binding, at 10 µM, stronger effect = lower value.
A short description of assay [14]: Nile Red efflux blockade in pump-expressing yeast – validation compound set, multiplex, phenotypic, pilot screen (AID 588506;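 active means efflux inhibition above 0.42, the validation set average plus 4 SD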;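 further: Nile Red retained in cells so higher fluorescence means more efflux inhibition; 0 = negative control wells and 1 = enniatin B 25 µM full block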). The conditions noted are these: S. cerevisiae pump-expressing triplex, Nile Red efflux flow cytometry; at 10 µM; stronger effect = higher value; the pumps come from Candida albicans.
In assay [15] the target is ATP-binding cassette sub-family B member 6 (Homo sapiens) (UniProt Q9NP58). The assay is described as follows: blockers of ABCB6-driven porphyrin uptake – K562-ABCB6 cells, flow cytometry, validation set, pilot screen (AID 588550;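 active means inhibition above the screen-wide mean plus 3 SD, about 51%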;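 further: 0% = DMSO wells and 100% = benzethonium chloride 70 µM positive control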). The conditions noted are these: K562-ABCB6 porphyrin accumulation, 1 h, at 10 µM, stronger effect = higher value.
Sequence of ATP-binding cassette sub-family B member 6 (Homo sapiens) (Q9NP58 whole entry, looked up): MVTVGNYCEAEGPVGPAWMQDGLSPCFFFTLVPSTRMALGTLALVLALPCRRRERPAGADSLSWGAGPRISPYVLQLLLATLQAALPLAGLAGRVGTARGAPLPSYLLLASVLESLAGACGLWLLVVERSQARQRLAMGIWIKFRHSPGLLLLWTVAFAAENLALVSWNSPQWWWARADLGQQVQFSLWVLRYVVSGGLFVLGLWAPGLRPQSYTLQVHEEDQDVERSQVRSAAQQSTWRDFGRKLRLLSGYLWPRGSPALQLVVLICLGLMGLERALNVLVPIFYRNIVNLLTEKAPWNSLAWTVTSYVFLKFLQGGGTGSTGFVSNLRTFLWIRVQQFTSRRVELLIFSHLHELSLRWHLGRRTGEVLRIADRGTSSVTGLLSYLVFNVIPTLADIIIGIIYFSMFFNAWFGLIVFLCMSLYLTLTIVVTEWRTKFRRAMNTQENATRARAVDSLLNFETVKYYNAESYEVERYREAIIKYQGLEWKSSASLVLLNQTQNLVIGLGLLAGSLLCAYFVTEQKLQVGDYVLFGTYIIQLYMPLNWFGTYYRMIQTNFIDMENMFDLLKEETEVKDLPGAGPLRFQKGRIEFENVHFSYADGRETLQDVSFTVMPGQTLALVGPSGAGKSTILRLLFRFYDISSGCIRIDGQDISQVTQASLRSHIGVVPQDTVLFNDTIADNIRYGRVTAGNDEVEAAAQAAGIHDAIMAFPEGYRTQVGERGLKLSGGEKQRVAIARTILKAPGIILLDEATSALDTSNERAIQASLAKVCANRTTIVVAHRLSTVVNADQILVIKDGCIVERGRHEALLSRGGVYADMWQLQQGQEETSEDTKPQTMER
Assay [16] is described as follows: AML differentiation inducers, ER-HoxA9 marrow cells – cell-based, GFP/MAC1 double positive, flow cytometry, validation set, primary screen (AID 588685;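 active means differentiation response of at least 50%, scaled between solvent and reference control, from cells with both markers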;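 further: compound exposure lasts four days before antibody staining and flow analysis; 0% = DMSO wells and 100% = 5 µM fulvestrant positive control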). The conditions noted are these: stronger effect = higher value, normalized: vehicle 0, fulvestrant 100.

The inhibition is the drop in the measured response relative to a control, in per cent.

Results filed as inconclusive are left out. The source made the active and inactive calls.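 How the source made its calls, unless noted: active means inhibition above 54%, about 3 SD of non-fluorescent compounds; inactive means the rest.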

Sequence of AP-2 complex subunit beta (Homo sapiens) (P63010 whole entry, looked up, the tested form may be a part, one chain of several): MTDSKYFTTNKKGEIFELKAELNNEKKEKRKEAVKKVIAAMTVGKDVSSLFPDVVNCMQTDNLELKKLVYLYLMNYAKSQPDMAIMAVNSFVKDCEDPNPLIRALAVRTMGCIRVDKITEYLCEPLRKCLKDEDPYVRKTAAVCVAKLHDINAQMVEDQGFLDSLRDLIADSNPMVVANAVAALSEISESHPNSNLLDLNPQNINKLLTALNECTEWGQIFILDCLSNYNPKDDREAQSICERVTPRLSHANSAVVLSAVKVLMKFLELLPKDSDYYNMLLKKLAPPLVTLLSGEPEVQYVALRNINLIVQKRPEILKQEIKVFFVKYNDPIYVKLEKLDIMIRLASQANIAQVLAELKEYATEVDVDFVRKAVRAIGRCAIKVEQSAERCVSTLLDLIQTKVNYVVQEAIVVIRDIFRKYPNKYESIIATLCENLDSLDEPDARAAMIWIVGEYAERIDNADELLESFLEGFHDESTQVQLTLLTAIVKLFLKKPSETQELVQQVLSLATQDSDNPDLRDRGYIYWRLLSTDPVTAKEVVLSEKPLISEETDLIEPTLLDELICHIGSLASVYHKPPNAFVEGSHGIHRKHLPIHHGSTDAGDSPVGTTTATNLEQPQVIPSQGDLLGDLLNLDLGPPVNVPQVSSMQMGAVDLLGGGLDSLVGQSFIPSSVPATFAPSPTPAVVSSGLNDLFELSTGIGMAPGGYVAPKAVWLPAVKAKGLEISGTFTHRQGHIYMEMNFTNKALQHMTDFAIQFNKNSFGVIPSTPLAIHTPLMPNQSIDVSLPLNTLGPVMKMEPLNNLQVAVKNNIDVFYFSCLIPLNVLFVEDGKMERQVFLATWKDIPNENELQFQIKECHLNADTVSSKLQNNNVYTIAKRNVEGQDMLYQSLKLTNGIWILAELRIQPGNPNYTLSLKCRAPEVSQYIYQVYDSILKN

For `c1ccc(Nc2ccccn2)nc1`, the percent of DMSO control GFP in assay [1] is 98.6% (inactive). Further, the results for the GFP response vs DMSO in assay [2] and in assay [4] were 105% (inactive) and 115% (inactive), respectively. In assay [3], the percent response of DMSO control is 88.2% (inactive). In addition, the GFP response, % of DMSO in assay [5] was 100% (inactive). In assay [6], this molecule yielded a double positive events of 59.3%. The vesicle binding response in assay [6] is 190% (inactive). Further, the inhibition was -3.16% (inactive) in assay [7], -0.14% (inactive) in assay [11] and 4% (inactive) in assay [15]. The superoxide response (% of plate) in [8] is 97.5% (inactive). Moreover, the aptamer binding inhibition in [9] is 3% (inactive). Moreover, the response in assay [10] was -8.84% (inactive); in assay [12], -2.96% (inactive). Further, the binding (% of control) in assay [13] was 103% (inactive). The efflux inhibition (fraction of control) in assay [14] was 0.26 (inactive). The differentiation response in assay [16] was 7.2% (inactive).

Take `CN(CCO)CC(O)Cn1cnc2c1c(=O)n(C)c(=O)n2C` (stereo not given) (tested in a mixture with another compound): the percent of DMSO control GFP in assay [1] was 101% (inactive). Further, the GFP response vs DMSO in assay [2] was 109% (inactive); in assay [4], 106% (inactive). Besides, the percent response of DMSO control in [3] is 100% (inactive). The GFP response, % of DMSO in assay [5] was 112% (inactive). This molecule also showed a double positive events in [6] of 62.5%. Moreover, in assay [6], the vesicle binding response was 211% (inactive). In addition, the values for the inhibition in assay [7], in assay [11] and in assay [15] were 14.2% (inactive), -3.41% (inactive) and 7% (inactive), respectively. In [8], the superoxide response (% of plate) was 93.2% (inactive). Moreover, the aptamer binding inhibition in [9] is -1% (inactive). For the same molecule, the values for the response in assay [10] and in [12] were -18.1% (inactive) and -1.98% (inactive), respectively. Also, in [13], the binding (% of control) was 103% (inactive). Also, the efflux inhibition (fraction of control) in [14] was -0.09 (inactive). Further, in assay [16], the differentiation response was -3.02% (inactive).

`CC(C)COCC1CC2(CC(C)(c3csc(N)n3)OC2=O)C(=O)O1` (stereo not given): the percent of DMSO control GFP in assay [1] was 105% (inactive). For the same molecule, the GFP response vs DMSO was 97.2% (inactive) in assay [2] and 84.8% (inactive) in assay [4]. Moreover, the percent response of DMSO control in assay [3] was 102% (inactive). Moreover, the GFP response, % of DMSO in [5] was 102% (inactive). Moreover, the double positive events in assay [6] came to 60.8%. For the same molecule, the vesicle binding response in [6] was 78.1% (inactive). The inhibition in assay [7] is -9.79% (inactive); in [11], 0.87% (inactive); in assay [15] it was -16% (inactive). The superoxide response (% of plate) in assay [8] is 93% (inactive). The aptamer binding inhibition in [9] is 5% (inactive). The response in [10] is -1.1% (inactive); in assay [12], -4.21% (inactive). Also, in assay [13], the binding (% of control) is 94% (inactive). The efflux inhibition (fraction of control) in assay [14] is 0.14 (inactive). Besides, the differentiation response in assay [16] is -4.64% (inactive).

Consider `Cc1cc(OCC(=O)C(C)(C)C)c2c(C)c(C)c(=O)oc2c1`, for which the percent of DMSO control GFP in assay [1] is 102% (inactive). Moreover, the GFP response vs DMSO in assay [2] is 103% (inactive); in assay [4], 118% (inactive). The percent response of DMSO control in assay [3] was 94.8% (inactive). Moreover, in assay [5], the GFP response, % of DMSO was 98.8% (inactive). Also, in assay [6], the double positive events was determined as 60.4%. In addition, the vesicle binding response in assay [6] is 213% (inactive). In addition, the inhibition is 2.3% (inactive) in [7], 27.4% (inactive) in assay [11] and 3% (inactive) in assay [15]. Further, the superoxide response (% of plate) in [8] was 102% (inactive). In assay [9], the aptamer binding inhibition was 7% (inactive). Further, the response is -4.14% (inactive) in assay [10] and -7.2% (inactive) in assay [12]. The binding (% of control) in [13] is 101% (inactive). For the same molecule, the efflux inhibition (fraction of control) in [14] is 0.26 (inactive). Moreover, the differentiation response in [16] is 4% (inactive).

In the case of `O=C(NCc1ccco1)/C(=C\C=C\c1ccccc1)NC(=O)c1ccccc1Br`, in assay [1], the percent of DMSO control GFP was 108% (inactive). Moreover, the GFP response vs DMSO in [2] is 107% (inactive); in assay [4], 110% (inactive). Moreover, the percent response of DMSO control in [3] is 110% (inactive). The GFP response, % of DMSO in [5] is 106% (inactive). Moreover, in [6], the double positive events worked out at 60.6%. Moreover, the vesicle binding response in [6] was 139% (inactive). Besides, the values for the inhibition in [7], in [11] and in assay [15] were -14.5% (inactive), 5.44% (inactive) and -4% (inactive), respectively. Besides, the superoxide response (% of plate) in [8] was 95.8% (inactive). In addition, in [9], the aptamer binding inhibition is 0% (inactive). Also, the response in assay [10] was 12.9% (inactive); in assay [12], 1.56% (inactive). The binding (% of control) in assay [13] is 104% (inactive). Further, the efflux inhibition (fraction of control) in [14] is -0.045 (inactive). Further, the differentiation response in assay [16] was -3.11% (inactive).

For the origin of these results see PubChem BioAssay.
